In the supplement of paper PMC12632987:

T1: USP38, Q8NB14
T1 chain: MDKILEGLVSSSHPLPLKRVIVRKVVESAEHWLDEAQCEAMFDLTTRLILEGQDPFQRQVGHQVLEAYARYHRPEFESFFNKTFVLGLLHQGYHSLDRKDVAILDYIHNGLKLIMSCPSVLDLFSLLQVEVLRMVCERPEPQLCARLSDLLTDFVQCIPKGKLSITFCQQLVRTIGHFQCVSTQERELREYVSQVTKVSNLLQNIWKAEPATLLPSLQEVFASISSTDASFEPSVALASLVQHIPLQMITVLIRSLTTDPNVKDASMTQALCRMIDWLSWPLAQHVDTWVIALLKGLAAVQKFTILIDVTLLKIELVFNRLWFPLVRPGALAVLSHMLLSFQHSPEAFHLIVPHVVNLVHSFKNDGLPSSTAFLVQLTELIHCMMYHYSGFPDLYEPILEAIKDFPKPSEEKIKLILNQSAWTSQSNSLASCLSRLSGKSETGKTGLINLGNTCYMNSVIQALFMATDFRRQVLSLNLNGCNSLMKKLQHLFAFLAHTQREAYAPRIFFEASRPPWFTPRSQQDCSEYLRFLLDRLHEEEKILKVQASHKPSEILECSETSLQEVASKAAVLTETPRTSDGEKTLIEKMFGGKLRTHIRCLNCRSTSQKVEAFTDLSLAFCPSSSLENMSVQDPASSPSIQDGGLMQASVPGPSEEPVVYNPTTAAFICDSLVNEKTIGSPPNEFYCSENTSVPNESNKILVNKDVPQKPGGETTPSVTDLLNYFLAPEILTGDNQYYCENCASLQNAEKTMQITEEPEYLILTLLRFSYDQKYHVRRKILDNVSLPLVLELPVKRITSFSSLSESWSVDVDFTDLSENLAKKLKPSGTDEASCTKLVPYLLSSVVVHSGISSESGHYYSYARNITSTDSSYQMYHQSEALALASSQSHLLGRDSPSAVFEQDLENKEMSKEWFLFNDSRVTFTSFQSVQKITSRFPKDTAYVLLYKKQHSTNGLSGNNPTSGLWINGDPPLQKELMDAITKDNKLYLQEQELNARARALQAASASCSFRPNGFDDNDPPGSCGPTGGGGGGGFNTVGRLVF

B1: usp_38_diff_out_18_14_310 (protein)
chain: SEELAEAEKSNLEKLTKEVEEDTERVIRLLEKAKDDPERVKRIYERAKRNLAGVETYAKEILERAKKAGDEETKKAAEELLKKIAEARERIEKAYEEVMK
B2: usp_38_diff_out_18_14_311 (protein)
chain: AEELAQAELDNLKSLTTAVTADTARVIRLLEQSKDDPERVKRIYERAKRNLAGVETYAQEVKARAEAAGDADLVAAADALLATVAAARAAIEAAYKAVMA
B3: usp_38_diff_out_18_14_312 (protein)
chain: SEEEAEALLSSVEILTADVERDTARKIRLLEAAKDDPELVERIYERALRDLAGVEAYAEEVLAQAKAEGNAELEAAAQALLATVAAARARLEAAYAAVRA
B4: usp_38_diff_out_18_14_313 (protein)
chain: SEELREAEKSSLEILKKDVEEDTERKIKLLKKAKNDPERVKRIYERAMRDLEGVKKYAEEVLKRAEEEGDEETKKAAEELLKKVEEARERLEKAYKEVME
B5: usp_38_diff_out_18_14_314 (protein)
chain: SEELEEAELSALKTLTADVEADTARKIELLEKAKDDPERVKRIYDRALRDLAGVRTYAEEVLKRAKERGNEELLAAAEALLATVDAAEARLTAKYEEVMK
B6: usp_38_diff_out_18_14_315 (protein)
chain: SEELQEAELSSLKILKEDVVRDTERAIRLLEKSKDDPERVKRIYERRMRNLAGVREYAKEVLERAKKEGNEELLKAAEELLKTVDAAEERLEAKYKEVMA
B7: usp_38_diff_out_18_14_316 (protein)
chain: SEEEEEALLSAVEILKADVERDTDRKIRLLEKAKDDPELVERIYERALRDLAGVEAYAKEVEKEAKKNGNEKLLKAAKELLKTVAAARERLEAAYKEVMA
B8: usp_38_diff_out_18_14_317 (protein)
chain: SEELSKALLSNLKTLTKEVEEDTKRLEKIVEALKDDPEAARSLLETRRQAYEGVAKYAKEVLKEAKEAGDEELAKAAEELLKAAEKALEEVEKRLKELEE
B9: usp_38_diff_out_18_14_318 (protein)
chain: SEELIKQTLSNVKKLTEEVKKDTKRTLKILEKLKDDKESALSLIDTRIQALNGVIKYAEELKKEAEKLGNKELAEAAKELIKAAKEAKKELEKRKKALKE
B10: usp_38_diff_out_18_14_319 (protein)
chain: MEELIEAEKANLKSLTAEVERDTARRLAVVDALRDDPDAAQSLLDTAAQALQGVIAYAEEVAKRAEELGNEELKKAAEELKAAARAALARLEARRAELAA
B11: usp_38_diff_out_18_14_323 (protein)
chain: SEELREATKSNLKTLTAEIKEWTARRLKVIEKLKDDPESATSLLDTAKQALQGVIKYAEEVKREAEEEGDEELKKAATETKKAAEDALKQLEAKEAKLKA
B12: usp_38_diff_out_18_14_324 (protein)
chain: SEELIKARISNLKSLTEEVKKVTARKLKVIDALKDDPESATALIDTQLQALEGVIKYAEEEKKEAEKLGNEELIKAAEELKKAAEEAKAELEKKRKELAA
B13: usp_38_diff_out_18_14_325 (protein)
chain: DAELIAATLANLKSLTEETKKDTERLEKVVEKLKDDPESARSLLETRRQAYEGVKEYAEETKKEAEANGDKELAAAAQELKDAAEKALEKIDKLLKELEA
B14: usp_38_diff_out_18_14_326 (protein)
chain: SEELTEATLSNLKSLTEETKKTTERLKKIVEKLKDDKESALSLLDTRTQAFKGVLKYAEETEKEAKKAGNEELLAAAKELKEAAKKALEEIEKLKKELEE
B15: usp_38_diff_out_18_14_327 (protein)
chain: SEELKEALLSNLKLLKEEVKKDTERTLKILEKLKGDPESARSLIDTRIQALEGVIKYAEEVAKMAKEEGDEELKKAAEELKKEAEEAKKKLEEKRKELEK
B16: usp_38_diff_out_18_14_328 (protein)
chain: SAELREALLSNLETLTKEVKEVTERTLKIVDKLKGDPEAARSLLDTRIQALEGVIKYAEEVAKEAKAAGDKELEAAAEKLKKEAEKAKKELEEKKKALEA
B17: usp_38_diff_out_18_14_329 (protein)
chain: SEELREAILSNLKSLKKEVEKVTERTLKVLEKLKDDPESAKSLIDTRKQALDGVIKYAEEVEKEAEAAGDEETAKAAKELKKAAKEAKAKLEEAEKKLKE
B18: usp_38_diff_out_18_14_330 (protein)
chain: SEELRKAKLSNLKSLKAEVEEVTARTLRVVERLRGDPESARALLDTRIQALDGVIKYAEEVAKEAKAAGDEELAKAAEELKEAARAARARLEAAAAALAA
B19: usp_38_diff_out_18_14_331 (protein)
chain: SEELRKAKLDNLKLLTKEVKEDTERTLRILERLRGDPEAARSLIDTRIQALEGVIKYAEEVKKEAEEAGDEELAKAAEELKKAAEEAKRRLEEARRRLEA
B20: usp_38_diff_out_18_14_332 (protein)
chain: SEELTEQIISNLEKLTKDVKENTARTLKIVEKLKDDPESALSLLDTRIQALKGVEKYAKEVLEEAKKEGNKKLEEAAEKLLKEAKAAIKTLEEKRAALKA
B21: usp_38_diff_out_18_14_333 (protein)
chain: SSELEEQLISNFKSLTEEVKRDTERTLEIVEKLKDDPDAALALLDTRIQALEGVAKYAKEVKKEAEENGNEELKAAAEELLKAAEEAIKKLKEKRKELKA
B22: usp_38_diff_out_18_14_334 (protein)
chain: AAELRAATKANLKTLTAEVKENTERTLRIVDKLKDDPESALSLLDTRIQALKGVAKYAQEVKKEAEEAGDAELKAAAEALLKAAKAAIEELEKRRKELKE
B23: usp_38_diff_out_18_14_335 (protein)
chain: SEELTAATLANVKTLLEDVKKVTERTKKIVAKLKDDPESATSLLESRIQAYEGVIKYAEETLEEAKKAGDKELAAAAKELIKAAKEAKEEFEKLLAELKA
B24: usp_38_diff_out_18_14_336 (protein)
chain: SEELRKAEIENLKTLLKEVKKDTERTIKIVEKLKDDKDSATSLLETRIQAYEGVIKYAEELKERAKKEGDKELIAAAEELIKAAKEAKEKLKELLKKLKA
B25: usp_38_diff_out_18_14_337 (protein)
chain: SEELRQQLLENLKSLTEEVKKEKERTLKIIEKLKDDPESALSLLDTRIQALDGVIKYAKEVAKEAKEEGDKELLEAAEKLIKEAEKAKKELEKKRAELKA
B26: usp_38_diff_out_18_14_339 (protein)
chain: SSELAEAELSNLKSLTEEVKKVTERTEKIIEKLKDDPESAKSLLETRRQAYEGVIKYADEVLKRAEEEGYEELAKAAKELRDEAEKALERLEKLEKELEK
B27: usp_38_diff_out_18_14_340 (protein)
chain: SDELAKATLANLKTLTEEVKKVTERTEKIIKKLADDPEAAKSLLDTRKQAYQGVITYAKEVAEEAKAAGYKELLAAAEELKKAAEEALKTLEKLEKELKA
B28: usp_38_diff_out_18_14_341 (protein)
chain: SAELAAATLANLKSLTAEVKEVTARTEKIVEKLKDDPEAALSLLDTRKQAYEGVITYAEEVAKEAKAAGDAELEAAAKELKKAAEEALAKMEKLRAELKA
B29: usp_38_diff_out_18_14_343 (protein)
chain: SEELAEAELANLKSLKEEVKRVTERTKKIIEKLKDDPEAALSLLDTRIQAYKGVIKYAEEVLKEAKKAGYEELAKAAEELKKAAEEALKELERLRKELEA
B30: usp_38_diff_out_18_14_344 (protein)
chain: SEELRKATKSNLESLKKDVKEVTERTKKIVAKLKDDPESALSLLETRIQALEGVIKYAEETLKEAEEEGDEELKKAAEELKKEAEEAKAEFEALLAALKA
B31: usp_38_diff_out_18_14_345 (protein)
chain: GEELEEQIKANLELLTKEVKENTERLVKILEKLKDDPESALSLIDTRLQALNGVKAYAEEELKRAKERGNEELKKAAEELIKAAEEAIKTLEELRKKLKA
B32: usp_38_diff_out_18_14_346 (protein)
chain: DEELAKQLKEQFESLTKEVEENTKRLKEIVEKLKDDPESALSLLETRIQALEGVIKYAEEEKKRAKAAGFEELAAAAEKLIKAAKAAKEEAEKLKKELKA

Molecular target: T1, USP38, Q8NB14
Experiment: median log2 fold change of GCK-ALFA target abundance (FLAG IP / Myc IP barcode read proportion) (log2 ratio); each designed protein is fused to an ALFA-tag nanobody in HEK293 cells to bring the named protein to FLAG-tagged glucokinase (GCK); Myc marks an untargeted standard; higher = target protein stabilised (more abundant)
Settings: target protein: 3xFLAG-MCP-GCK-ALFA reporter; HEK293 landing pad (RPLP)
How it was run: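 The readout is target abundance, the per-binder median log2 ratio of FLAG to Myc barcode read proportions. It came from HEK293 landing-pad cells carrying a recombined ALFA-nanobody-fused binder library, induced with 2 μg mL^−1 doxycycline and transfected with a plasmid for a FLAG-tagged target and a Myc-tagged standard. After 48 h, lysates were immunoprecipitated with anti-FLAG and anti-Myc, and circular RNA barcodes were reverse transcribed, amplified and sequenced. Each barcode needed a proportion of at least 10^−7 in both replicates and each binder at least 3 barcodes per replicate, a pseudocount of 10^−6 was added, and the replicates were pooled.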

Binder	median log2 fold change
B1	0.384
B2	-0.0344
B3	0.0395
B4	0.328
B5	0.22
B6	0.253
B7	0.00386
B8	-0.378
B9	-0.746
B10	0.235
B11	-0.403
B12	0.13
B13	0.134
B14	-0.166
B15	-0.444
B16	-0.102

Binder	median log2 fold change
B17	-0.556
B18	0.0025
B19	0.193
B20	0.139
B21	-0.013
B22	0.0876
B23	-0.351
B24	-0.177
B25	0.0476
B26	0.0814
B27	-0.499
B28	0.0312
B29	-0.329
B30	0.232
B31	-0.0272
B32	-0.0584
